Reference: PubChem BioAssay AID1851 (National Center for Advancing Translational Sciences (NCATS), 2009)
Hit rate of the full screen: of about 16,000 compounds, about 2,600 (16%) were called active. Another 20% or so got no clear call; they are omitted. Only a sample is shown. Values without a mark were called inactive. The call rests on the fitted dose curve; in most records, active means well fitted curve in the direction sought with a large enough effect; inconclusive means small, poorly fitted or top-dose-only effect, or effect the other way; inactive means no such curve, though single readings can be large or run the other way.

These compounds were tested against Cytochrome P450 2D6 (Homo sapiens) (UniProt P10635) (assay: Cytochrome panel assay with activity outcomes). Settings: recombinant CYP, pro-luciferin dealkylation, luminescence, p450-cyp2d6; series mostly up to 57.1 µM.
Sequence of Cytochrome P450 2D6 (Homo sapiens) (P10635 whole entry, looked up): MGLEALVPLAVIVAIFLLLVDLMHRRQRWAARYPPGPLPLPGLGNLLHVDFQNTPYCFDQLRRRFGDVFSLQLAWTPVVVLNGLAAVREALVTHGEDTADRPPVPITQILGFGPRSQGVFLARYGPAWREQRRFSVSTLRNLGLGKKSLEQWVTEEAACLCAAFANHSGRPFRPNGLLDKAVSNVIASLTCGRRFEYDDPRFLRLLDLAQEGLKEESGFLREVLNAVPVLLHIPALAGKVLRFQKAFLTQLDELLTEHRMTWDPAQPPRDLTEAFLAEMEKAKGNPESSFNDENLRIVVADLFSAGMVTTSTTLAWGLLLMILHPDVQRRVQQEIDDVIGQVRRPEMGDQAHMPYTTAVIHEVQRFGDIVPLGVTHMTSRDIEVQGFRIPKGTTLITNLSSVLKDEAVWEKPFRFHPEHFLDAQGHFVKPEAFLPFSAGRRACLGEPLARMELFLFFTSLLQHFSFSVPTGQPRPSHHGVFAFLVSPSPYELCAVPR
On the % scale 0 is the no-effect control and ±100 the full control effect.

Compound	AC50	activity, negative = inhibition
CC(C)CCn1nnnc1C(c1ccc(F)cc1)N1CCN(C(=O)c2ccco2)CC1 (centres undefined)	14.1 µM (active)	–
C/C(Cl)=C/CSc1nnc2n(N)c(=O)c3ccccc3n12	inactive	–
CC(C)(C)c1ccc(OCC(=O)NNC(=O)CCc2ccccc2)cc1	inactive	–
Cc1ccc(C(=O)C(OC(=O)CNS(=O)(=O)c2ccccc2)c2ccccc2)cc1 (centres undefined)	inactive	–
COc1ncc2nc(C)c(=O)n(C3CC3)c2n1	inactive	–
O=C(CN1CCN(c2ccc(Cl)cc2)CC1)Nc1ccc(F)c(F)c1	3.55 µM (active)	–
Cc1nonc1NC(=O)N1CCCC1	inactive	–
O=c1c(C=Nc2cccc(C(F)(F)F)c2)c[nH]n1-c1cccc(Cl)n1	inactive	–
COc1ccccc1-c1c(C(F)(F)F)oc2cc(OC(=O)c3cccc([N+](=O)[O-])c3C)ccc2c1=O	inactive	–
CCCc1cc(=O)oc2cc(OCc3cc(OC)c(OC)c(OC)c3)c(Cl)cc12	inactive	–
Cc1cc(=O)[nH]c(SCC(=O)Nc2nc3c(s2)CCCC3)n1	inactive	–
COc1ccc(/C=C(/C#N)C(=O)NC2CCCCC2)cc1Br	inactive	–
CS(=O)(=O)N1CCC2(CC1)CN(C(=O)Nc1cccc(C#N)c1)C2	inactive	–
O=C1NC(c2ccccc2)=NC1(NS(=O)(=O)c1ccccc1)C(F)(F)F (centres undefined)	inactive	–
COCCNc1nc(-c2cccc(OC)c2)nc2ccccc12	20 µM (active)	–
O=c1cnc2cnc(N3CCNCC3)nc2n1Cc1ccc(F)cc1	inactive	–
C[C@@H](C(=O)NCCc1c[nH]c2ccccc12)[C@H]1C[C@]1(C)[C@H](NC(=O)OCc1ccccc1)c1ccccc1	2 µM (active)	–
O=C(O)CSc1cc(C(F)(F)F)nc(-c2ccccn2)n1	inactive	–
COc1ccc(C2CC(=O)CC(=O)C2n2cncn2)cc1 (centres undefined)	inactive	–
Clc1ccc(Cl)c(SCCCN2CCNCC2)c1	2.51 µM (active)	–
Cn1c(=O)c(-c2cccc(C#N)c2)nc2cnc(Oc3ccccc3)nc21	inactive	–
Cc1ccccc1-n1nc2c(c1NC(=O)c1c(-c3ccccc3Cl)noc1C)CSC2	inactive	–

Compound	AC50	activity, negative = inhibition
CC/C(=N/Nc1ccccc1)c1cnnc(SC)n1	inactive	–
CCC(CC)C(=O)Nc1cccc(C(=O)Nc2ccc(OC)cc2[N+](=O)[O-])c1	inactive	–
COCC(=O)N1CCC2(CC1)CCN(c1ncccn1)CC2	inactive	–
N#Cc1cccc(-c2nc(NCc3cccnc3)c3ccccc3n2)c1	inactive	–
Cc1ccc(OCCNC(=O)c2cncc(Br)c2)cc1C	inactive	–
O=c1c(-c2ccc(Cl)cc2)nc2cnc(N3CCOCC3)nc2n1CCc1ccccc1	inactive	–
CN(C)C(=O)c1ccc(-c2cncnc2N2CCNCC2)cc1	7.94 µM (active)	–
COc1cccc(C2=NOC(C(=O)NCCN3CCOCC3)C2)c1 (centres undefined)	inactive	–
CCCC1(C(=O)OC)C=C2C(=C(C)C(=O)C2C)CN1 (centres undefined)	inactive	–
COc1cccc(-c2cc(NCc3ccccc3)ncn2)c1	12.6 µM (active)	–
O=C(O)/C=C(/C(=O)O)[C@]12CCN3CC4=CCO[C@@H]5CC(=O)N[C@@H]1[C@H]5[C@H]4C[C@H]32	–	-1.84% [at 11.4 µM]
CC(C)(C)c1nnc(NC(=O)NS(=O)(=O)c2ccccc2)s1	inactive	–
COC(=O)[C@@]1(Cc2ccc(OC)cc2)[C@H]2c3cc(C(=O)N4CCCC4)n(CCCNc4ncc(C(F)(F)F)cc4Cl)c3C[C@H]2CN1C(=O)c1ccccc1	inactive	–
Cc1[nH]c(N)nc(=S)c1CCC(=O)O	–	5.35% [at 11.4 µM]
CCC(=O)NNc1cc(=O)c2c(=O)n(C)c(=O)n(C)c2[nH]1	inactive	–
O=C(c1sc2ccccc2c1Cl)N1CCN(c2ccc(F)cc2)CC1	inactive	–
COc1ccc2c(c1)C(c1ccc([N+](=O)[O-])cc1)=NNC(c1ccco1)=N2	11.2 µM (active)	–
Cn1cnc([N+](=O)[O-])c1Sc1nc(N)nc2c1ncn2[C@H]1C[C@H](O)[C@@H](CO)O1	–	4.56% [at 11.4 µM]
NC(N)=N/N=C\c1ccc(O)c(C(=O)O)c1	–	13.4% [at 11.4 µM]
CC(=O)OC[C@@H]1O[C@@H](O/N=C2/C[C@@H](O)[C@@H](O)[C@@H]3[C@@H]4C(=O)N(c5cccc(Oc6ccccc6)c5)C(=O)[C@H]4CC[C@H]23)[C@H](OC(C)=O)[C@H](OC(C)=O)[C@@H]1OC(C)=O	–	0.346% [at 11.4 µM]
CCCC[P+](CCCC)(CCCC)Cc1ccc(NC(=O)[C@@H](Cc2ccc3ccccc3c2)NC(=NC2CCCCC2)NC2CCCCC2)cc1	inactive	–
CN1C(=O)C[C@H](c2ccccc2)C1=O	inactive	–

Compound	AC50	activity, negative = inhibition
CC(C)Sc1cc(N2CCCC2)nc(-c2ccc(F)cc2)n1	inactive	–
CC(C)NC(=O)CC(=O)N/N=C/c1ccc(Br)cc1	inactive	–
C=C(Br)CN(C)CC(=C)Br	–	9.77% [at 11.4 µM]
Cc1cc(NC(=O)c2cccc(F)c2)no1	inactive	–
C#CCCCO/N=C1/C[C@@H](O)[C@@H](O)[C@@H]2[C@@H]3C(=O)N(C4CCCCC4)C(=O)[C@H]3CC[C@H]12	–	18.1% [at 11.4 µM]
COc1ccc(CC(=O)NC(=S)Nc2ccc(S(=O)(=O)NC(C)(C)C)cc2)cc1	inactive	–
NCC[C@H]1CCC[C@H](CCN)N1	inactive	–
COCCn1c(=O)c(-c2ccc(Cl)cc2)nc2cnc(Nc3ccccc3)nc21	inactive	–
Cc1nc(SCc2cccc(Oc3ccccc3)c2)n[nH]1	14.1 µM (active)	–
CN(CCc1ccc(Cl)c(Cl)c1)C[C@@H](O)COc1ccc(NS(C)(=O)=O)cc1	25.1 µM (active)	–
CC(C)=CCC/C(C)=C/CO/N=C1/[C@H]2O[C@@H]2[C@@H](O)[C@H]2[C@H]1CCn1c(=O)n(Cc3cc4c(cc3Cl)OCO4)c(=O)n12	–	-10.5% [at 11.4 µM]
CCOC(=O)c1ccccc1NC(=O)/C(C)=C/C(=O)O	inactive	–
Fc1ccc(Cn2c(SCc3ccc(F)c(C(F)(F)F)c3)nnc2C(F)(F)F)cc1	15.8 µM (active)	–
CCOC(=O)c1c(C)nc2sc3c(=O)n(-c4ccc(C)cc4)cnc3c2c1-c1ccc(OC)cc1	inactive	–
CN1CCN(c2ncncc2-c2ccc(N(C)C)cc2)CC1	10 µM (active)	–
COC(=O)C1C(=O)C2=C(CC1C)NC(=O)CC2c1cccc(C)c1 (centres undefined)	inactive	–
COc1cccc(/C=N/NC(=O)C(=O)NCc2cccnc2)c1	inactive	–
COc1ccc(Oc2ncc3nc(CCc4ccccc4)c(=O)n(C)c3n2)cc1	inactive	–
O=C(Nc1ccccn1)c1ccco1	inactive	–
O=C(NC1CCCCC1)C(c1cccs1)N(Cc1cccs1)C(=O)c1ccco1 (centres undefined)	17.8 µM (active)	–
